Assay outcomes as filed in PubChem.
Fam108B counter = counter-screen for RBBP9 inhibitors: inhibitors of mouse Fam108B; 300,000 compounds, 0.33% hits; recombinant Fam108B, FP-Rh probe fluorescence polarization; inhibition, % at 9.51 µM;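 active = inhibition above the screen mean inhibition plus 3 SD, computed separately per campaign, cut at about 18% in these data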;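 note: inhibitors lower polarization as less probe binds the enzyme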
GSTO1 counter = GSTO1 inhibition, counter-screen for RBBP9 inhibitors; 300,000 compounds, 1.1% hits; recombinant GSTO1, activity-based probe fluorescence polarization; inhibition, % at 5.96 µM; P78417;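 active = inhibition above the campaign mean inhibition plus 3 SD, cut at about 35% in these data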
Target sequence (P78417 whole entry, looked up): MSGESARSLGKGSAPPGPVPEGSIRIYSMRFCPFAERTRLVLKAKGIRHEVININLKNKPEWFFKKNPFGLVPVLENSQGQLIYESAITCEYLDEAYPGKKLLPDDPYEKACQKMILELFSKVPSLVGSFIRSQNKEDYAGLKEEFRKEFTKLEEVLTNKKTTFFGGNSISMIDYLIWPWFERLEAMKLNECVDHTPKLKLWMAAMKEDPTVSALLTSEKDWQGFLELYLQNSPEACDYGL
PAD4 inh = blocks human protein arginine deiminase 4; Q9UM07; recombinant PAD4, RCA probe fluorescence polarization; inhibition, % at 6.36 µM; 330,000 compounds, 0.41% hits; AID 485272;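 active = percent inhibition above a cutoff equal to the mean of all tested compounds plus 3 SD, cut at about 15% in these data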
LYPLA1 counter = LYPLA1 (human) inhibition in PME1 counter-screen; O75608; recombinant LYPLA1, FP-Rh probe fluorescence polarization; inhibition, % at 5.9 µM; 320,000 compounds, 0.16% hits;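 active = inhibition above the mean of all tested compounds plus 3 SD, set per campaign, cut at about 14% in these data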;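 note: inhibitors block serine hydrolase probe labeling of LYPLA1 so polarization falls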
Target sequence (O75608 whole entry, looked up): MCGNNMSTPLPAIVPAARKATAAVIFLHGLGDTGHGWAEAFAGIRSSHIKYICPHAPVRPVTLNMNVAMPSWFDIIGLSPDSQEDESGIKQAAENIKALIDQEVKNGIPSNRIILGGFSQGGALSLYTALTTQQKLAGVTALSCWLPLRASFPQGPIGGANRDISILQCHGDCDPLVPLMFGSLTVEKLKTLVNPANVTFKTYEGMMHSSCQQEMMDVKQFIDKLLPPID
LYPLA2 inh = LYPLA2 (human) inhibition in PME1 counter-screen | O95372 | recombinant LYPLA2, FP-Rh probe fluorescence polarization | inhibition, % at 5.9 µM | 320,000 compounds, 0.38% hits | AID 2177;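 active = inhibition above the screen-wide mean plus 3 SD, limit set per campaign, cut at about 26% in these data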
PME-1 primary = blocks human protein phosphatase methylesterase 1; inhibition, % at 5.9 µM; Q9Y570; recombinant PME-1, FP-Rh probe fluorescence polarization; 320,000 compounds, 0.53% hits;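 active = inhibition above the campaign mean of all compounds plus 3 SD, cut at about 26% in these data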;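 note: competitive labeling of PME-1 active site by serine hydrolase directed probe; inhibitors block probe labeling so polarization falls and inhibition rises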
Fam108b confirm = Fam108b (mouse) hydrolase inhibition, confirmation assay. shares compounds with Fam108B counter. recombinant Fam108b, FP-Rh probe fluorescence polarization. inhibition, % at 9.51 µM. 930 compounds, 44% hits. AID 1978;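 active = inhibition above a limit from the primary screen, the mean over all compounds plus 3 SD, cut at about 19% in these data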;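 note: inhibitors free the probe so polarization falls as inhibition rises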
Fam108b ABPP HTS = mouse ABHD17B inhibition | shares compounds with Fam108B counter | recombinant Fam108b, gel-based ABPP, fluorophosphonate probe | inhibition, % at 20 µM | 260 compounds, 44% hits; in the data active = inhibition above about 40%
GSTO1 inh conf = confirmation of human GSTO1 inhibitors. recombinant GSTO1, probe fluorescence polarization. inhibition, % at 5.96 µM. AID 2176. 2,400 compounds, 54% hits. shares compounds with GSTO1 counter;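 active = inhibition above the primary screen's cutoff, its mean inhibition plus 3 SD, cut at about 35% in these data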;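 note: loss of polarization as inhibitors block binding of rhodamine sulfonate ester activity probe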
LYPLA1 confirm = LYPLA1 (human) inhibition, confirmation counter-screen; shares compounds with LYPLA1 counter; recombinant LYPLA1, FP-Rh probe fluorescence polarization; inhibition, % at 5.9 µM; 480 compounds, 69% hits;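 active = mean inhibition across replicates above the hit cutoff set in the primary screen, cut at about 15% in these data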;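 note: loss of FP-Rh probe labeling of LYPLA1 seen as lower polarization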
LYPLA2 confirm = LYPLA2 (human) inhibition, confirmation counter-screen | AID 2232 | 1,100 compounds, 72% hits | inhibition, % at 5.9 µM | recombinant LYPLA2, FP-Rh probe fluorescence polarization | shares compounds with LYPLA2 inh;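 active = mean inhibition across replicates above the hit cutoff set in the primary screen, cut at about 26% in these data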;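 note: blocked labeling of the enzyme by serine hydrolase FP-Rh probe lowers polarization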
PAD4 FP conf = PAD4 (human) inhibition, confirmed; 1,200 compounds, 28% hits; inhibition, % at 6.36 µM; shares compounds with PAD4 inh; recombinant PAD4, RCA probe fluorescence polarization; AID 488796;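 active = mean inhibition across replicates above the hit cutoff set by the earlier primary screen, cut at about 15% in these data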;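 note: inhibitors block active-site labeling by the probe so polarization falls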
Numbers stand for hits. Shown are actives, neighbours in structure and some others; about 1.8% of the full set was active somewhere.

How did O=C(O)C1Cc2ccccc2CN1C(=O)COc1ccc(Br)cc1 (stereo not drawn) do in these assays?
Fam108B counter: inactive; GSTO1 counter: inactive; PAD4 inh: inactive; LYPLA1 counter: inactive; LYPLA2 inh: inactive; PME-1 primary: inactive

Results for C[C@H](CO)N1C[C@H](C)[C@@H](CN(C)Cc2ccc(-c3ccccc3)cc2)Oc2c(NC(=O)Nc3ccc4c(c3)OCO4)cccc2C1=O ?
PAD4 inh: inactive

How did CCOC(=O)C1CCCN(C(=O)C2c3ccccc3Oc3ccccc32)C1 (stereo not drawn) do in these assays?
Fam108B counter: 41; GSTO1 counter: 46; PAD4 inh: 94; LYPLA1 counter: 56; LYPLA2 inh: 59; PME-1 primary: 66; Fam108b confirm: inactive; GSTO1 inh conf: inactive; LYPLA1 confirm: inactive; LYPLA2 confirm: inactive; PAD4 FP conf: inactive

What do the screens show for `CCCCCCCN1CCC(=O)N([C@H](CO)c2ccccc2)CC1`?
Fam108B counter: inactive; GSTO1 counter: inactive; PAD4 inh: inactive; LYPLA1 counter: inactive; LYPLA2 inh: inactive; PME-1 primary: inactive

What do the screens show for `O=C1C(Nc2cccc(O)c2)=C(N2CCCCC2)C(=O)c2ccccc21`?
Fam108B counter: 19.6; GSTO1 counter: 79.4; PAD4 inh: 18.4; LYPLA1 counter: inactive; LYPLA2 inh: inactive; PME-1 primary: inactive; Fam108b confirm: 20.5; GSTO1 inh conf: 63.0; PAD4 FP conf: inactive

What do the screens show for `CC1CCN(C(=O)CCCC(=O)N2CCC(C)CC2)CC1`?
Fam108B counter: inactive; GSTO1 counter: inactive; PAD4 inh: inactive; LYPLA1 counter: inactive; LYPLA2 inh: inactive; PME-1 primary: inactive

What do the screens show for `CC(C)N(C(=O)Nc1ccc2nsnc2c1)C(C)C`?
Fam108B counter: 55; GSTO1 counter: 98; PAD4 inh: 78; LYPLA1 counter: 71; LYPLA2 inh: 73; PME-1 primary: 32; Fam108b confirm: 33; Fam108b ABPP HTS: inactive; GSTO1 inh conf: 77; LYPLA1 confirm: inactive; LYPLA2 confirm: 31; PAD4 FP conf: inactive

Results for COCCn1c(N)c(C(=O)NCC2CCCO2)c2nc3ccccc3nc21 (stereo not drawn) ?
Fam108B counter: 60.9; GSTO1 counter: 102.2; PAD4 inh: 76.1; LYPLA1 counter: 70.1; LYPLA2 inh: 70.5; PME-1 primary: 38.0; Fam108b confirm: inactive; GSTO1 inh conf: inactive; LYPLA1 confirm: inactive; LYPLA2 confirm: inactive; PAD4 FP conf: inactive

Results for COc1ccc(-c2nc(-c3ccccc3)c(-c3cc([N+](=O)[O-])ccc3C)[nH]2)cc1OC ?
Fam108B counter: inactive; GSTO1 counter: inactive; PAD4 inh: inactive; LYPLA1 counter: inactive; LYPLA2 inh: inactive; PME-1 primary: inactive

Results for CCOC(=O)CC1C(=O)NCCN1C(=O)NC1CCCCC1 (stereo not drawn) ?
Fam108B counter: inactive; GSTO1 counter: inactive; PAD4 inh: inactive; LYPLA1 counter: inactive; LYPLA2 inh: inactive; PME-1 primary: inactive

What do the screens show for `COCCCNC(=O)c1ccccc1SC`?
Fam108B counter: inactive; GSTO1 counter: inactive; PAD4 inh: inactive; LYPLA1 counter: inactive; LYPLA2 inh: inactive; PME-1 primary: inactive
